{"source": "PubChem BioAssay (NCATS)", "note": "Inconclusive results are not listed. Entries that show only a call come without a potency. The source made the active and inactive calls. The call rests on the fitted dose curve; in most records, active means well fitted cell-killing curve with a large enough effect; inconclusive means small, poorly fitted or top-dose-only effect; inactive means no such curve, though single readings can be large or run the other way. Potency means the concentration at half of the fitted maximal effect."}
{"assay": "qHTS of pediatric cancer cell lines to identify multiple opportunities for drug repurposing: Primary screen for OHS-50 cells (AID 1347103); further: nearly all actives have a fitted effect of over 40% in size", "settings": "OHS-50 osteosarcoma viability, CellTiter-Glo luminescence, 48 h; series mostly up to 57.3 µM", "excerpt": "Drug repurposing or repositioning has been offered as a strategy for drug development in oncology programs. This approach has special potential for childhood cancers and other rare or orphan diseases, where the expected return on new drug development has been a disincentive to pharmaceuticals.\nIn this project we exploit the poly-pharmacology of drugs to discover new indications via phenotypic screening of a panel of 19 well-characterized cell lines derived from solid tumors seen in children and adolescents. The goal is to identify approved drugs with previously unrecognized anticancer properties that has the potential to reveal new mechanisms and biological processes involved in carcinogenesis or drug resistance. We employed a titration-based paradigm (quantitative high-throughput screening or qHTS), where all compounds were tested at multiple concentrations for their effect on cell viability. Concentration-response curves (CRCs) were derived directly from the primary screen, and both potency and efficacy values were used to identify compounds with robust bioactivity profiles. We screened the NIH Chemical Genomics Center (NCGC) Pharmaceutical Collection (NPC) and Mechanism Interrogation Plate (MIPE) small molecule collections of approved and investigational compounds against these cell lines; and measured metabolically active cells after 48 hours of compound treatment as a proxy for cell viability.\nAssay Submitter: Nathalia J. Martinez, National Center for Advancing Translational Sciences, National Institutes of Health, Rockville, MD, USA; email: natalia.martinez@nih.gov\n[1] Shen, M et al. Quantitative high-throughput phenotypic screening of pediatric cancer cell lines identifies multiple opportunities for drug repurposing. Oncotarget 2017 Dec 19;9(4):4758-4772. PMID 29435139.\nThe cells were obtained from University of North Carolina (UNC), Pediatric Preclinical Testing Program (PPT), and Coriell Institute (CI).\nqHTS cell viability assay:\nCells were assayed in growth media at a density of 500-1,000 cells/well. Five microliters of cells were dispensed into 1,536-well, white, solid-bottom, TC-treated plates (Greiner Bio One) using a multidrop dispenser and incubated at 37 degrees C, 5% CO2, under a humidified atmosphere for 5 hours. Twenty-three nanoliters of compounds and controls (neutral control DMSO or positive control bortezomib at final concentration of 2.3 µM) were subsequently transferred by Kalypsys pintool. For primary screens, the MIPE collection was tested at 11-point dilutions (final concentrations range from 0.78 nM to 46 µM) and the NPC collection at 8-point dilutions (final concentrations range from 0.59 nM to 46 µM). Compounds tested in follow-up screens were assayed at 11-point dilutions. Cells were incubated for 48 hours, followed by addition of 3 µL of CellTiter-Glo (Promega). After a 15 min incubation at room temperature, samples were analyzed for luminescence intensity using a ViewLux High-throughput CCD imager equipped with clear filters."}
{"smiles": "C/C(=N\\O)[C@@H](C)NCC(C)(C)CN[C@H](C)/C(C)=N/O", "Potency": "inactive"}
{"smiles": "Cc1c(F)cc2c(=O)c(C(=O)O)cn3c2c1CCC3C", "note": "(stereo not given)", "Potency": "inactive"}
{"smiles": "CC(=O)O[C@H]1CC[C@@]2(C)C(=CC[C@@H]3[C@@H]2CC[C@]2(C)C(C(C)=O)=CC[C@@H]32)C1", "Potency": "inactive"}
{"smiles": "CN1CCC(=C2c3ccccc3CCc3cccnc32)CC1", "Potency": "inactive"}
{"smiles": "CC1(C)OC(=O)Nc2ccc(Br)cc21", "Potency": "inactive"}
{"smiles": "NCC[C@H](O)C(=O)N[C@@H]1C[C@H](N)[C@@H](O[C@H]2O[C@H](CN)[C@@H](O)[C@H](O)[C@@H]2O)[C@H](O)[C@@H]1O[C@H]1O[C@H](CO)[C@@H](O)[C@H](N)[C@@H]1O", "activity change, negative = cytotoxic": "17.5% [at 0.73 µM] (inactive)"}
{"smiles": "CC(=O)c1ccc(O)c(C(N)=O)c1", "Potency": "inactive"}
{"smiles": "Cc1ccc(C(C)OC(=O)C2(C)CCC(C(=O)O)C2(C)C)cc1", "note": "(stereo not given)", "Potency": "inactive"}
{"smiles": "Cc1cc(OCCOCC[N+](C)(C)Cc2ccccc2)ccc1C(C)(C)CC(C)(C)C", "Potency": "4.37 µM (active)"}
{"smiles": "CC(NC(CCc1ccccc1)C(=O)O)C(=O)N1C(=O)N(C)CC1C(=O)O", "note": "(stereo not given)", "Potency": "inactive"}
{"smiles": "C/C(=C1\\CCOC(=O)S1)N(C=O)Cc1cnc(C)nc1N", "Potency": "inactive"}
{"smiles": "CCN(CC)CC(=O)Nc1c(C)cccc1C(=O)OC", "Potency": "inactive"}
{"smiles": "CC(=O)O[C@@H]1CC2C3CCc4cc(OC(=O)c5ccccc5)ccc4C3CCC2(C)[C@H]1OC(C)=O", "note": "(stereo not given in full)", "Potency": "inactive"}
{"smiles": "CN=C(N)NC(=O)Nc1c(C)cccc1C", "Potency": "inactive"}
{"smiles": "CC(=O)N(c1onc(C)c1C)S(=O)(=O)c1ccc(N)cc1", "Potency": "inactive"}
{"smiles": "Brc1ccccc1-c1ccccc1", "Potency": "inactive"}
{"smiles": "C1N2CN3CN1CN(C2)C3", "Potency": "inactive"}
{"smiles": "Oc1ccccc1-c1nnco1", "Potency": "inactive"}
{"smiles": "C[C@H](N)C(=O)N[C@@H](C)C(=O)NC1[C@H]2CN(c3nc4c(cc3F)c(=O)c(C(=O)O)cn4-c3ccc(F)cc3F)C[C@@H]12", "note": "(stereo not given in full)", "Potency": "inactive"}
{"smiles": "CC(=O)N(CC(=O)N(C)C)c1ccccc1", "Potency": "inactive"}
{"smiles": "Cc1cc2nc3ccc(=[N+](C)C)cc-3sc2cc1N", "Potency": "3.89 µM (active)"}
{"smiles": "O=C(O)CCCC[C@@H]1SC[C@@H]2NC(=O)N[C@@H]21", "Potency": "inactive"}
{"smiles": "CCOC(=O)c1ccc(OCCN2C[C@H](O)[C@@H](O)[C@H](O)[C@H]2CO)cc1", "Potency": "inactive"}
{"smiles": "Cc1cccc(OCC(O)CNC(C)(C)C)c1C", "note": "(stereo not given)", "Potency": "inactive"}
{"smiles": "CC(=O)Oc1ccc(C2(c3ccc(OC(C)=O)cc3)Oc3ccccc3NC2=O)cc1", "Potency": "12.3 µM (active)"}
{"smiles": "COC(=O)c1ccc(NC(C)=O)cc1OC", "Potency": "inactive"}
{"smiles": "COc1ccccc1OCC1CNC(=O)O1", "note": "(stereo not given)", "Potency": "inactive"}
{"smiles": "CC(C)NC(=O)c1ccc(C=O)cc1", "Potency": "inactive"}
{"smiles": "CCCCCN(CCCOC)C(=O)C(CCC(=O)O)NC(=O)c1ccc(Cl)c(Cl)c1", "note": "(stereo not given)", "Potency": "inactive"}
{"smiles": "COc1ccc(CCC(C)=O)cc1", "Potency": "inactive"}
{"smiles": "Oc1cccc2[nH]ccc12", "Potency": "inactive"}
{"smiles": "NS(=O)(=O)c1cc(C(=O)NN2C[C@H]3[C@H]4CCC(C4)[C@H]3C2)ccc1Cl", "Potency": "inactive"}
{"smiles": "CCOC(=O)[C@H](CCc1ccccc1)N[C@@H](C)C(=O)N(CC(=O)O)C1Cc2ccccc2C1", "Potency": "inactive"}
{"smiles": "CCCc1ncc(C(=O)O)s1", "Potency": "inactive"}
{"smiles": "CC(=O)N[C@@H](CCC(N)=O)C(=O)O", "Potency": "inactive"}
{"smiles": "CCCCCC[C@@H](CCC)C(=O)O", "Potency": "inactive"}
{"smiles": "COc1cc2c(cc1OC)CN(C(=O)[C@H](C)N[C@@H](CCc1ccccc1)C(=O)O)[C@H](C(=O)O)C2", "Potency": "inactive"}
{"smiles": "CCCCC(O)/C=C(C)/C=C/C=C/C(=O)N1CCCC1=O", "note": "(stereo not given)", "Potency": "inactive"}
{"smiles": "O=C(COCCOCCOCC(=O)Nc1c(I)cc(I)c(C(=O)O)c1I)Nc1c(I)cc(I)c(C(=O)O)c1I", "Potency": "inactive"}
{"smiles": "COC(=O)[C@H]1[C@H]2C[C@@H]3c4[nH]c5cc(OC)ccc5c4CCN3C[C@H]2C[C@@H](OC(=O)/C=C/c2ccc(O)c(OC)c2)[C@@H]1OC", "Potency": "34.7 µM (active)"}
